Each structure is given as a SMILES string. In all, about 69,000 compounds went through this assay and about 30 (0.04%) showed an effect of 50% or more. The entries come from a sample that favours strong results as a whole.

The target of this experiment is T1, Histidine--tRNA ligase (Trypanosoma cruzi (strain CL Brener)) (UniProt Q4DA54).
T1 sequence (whole entry): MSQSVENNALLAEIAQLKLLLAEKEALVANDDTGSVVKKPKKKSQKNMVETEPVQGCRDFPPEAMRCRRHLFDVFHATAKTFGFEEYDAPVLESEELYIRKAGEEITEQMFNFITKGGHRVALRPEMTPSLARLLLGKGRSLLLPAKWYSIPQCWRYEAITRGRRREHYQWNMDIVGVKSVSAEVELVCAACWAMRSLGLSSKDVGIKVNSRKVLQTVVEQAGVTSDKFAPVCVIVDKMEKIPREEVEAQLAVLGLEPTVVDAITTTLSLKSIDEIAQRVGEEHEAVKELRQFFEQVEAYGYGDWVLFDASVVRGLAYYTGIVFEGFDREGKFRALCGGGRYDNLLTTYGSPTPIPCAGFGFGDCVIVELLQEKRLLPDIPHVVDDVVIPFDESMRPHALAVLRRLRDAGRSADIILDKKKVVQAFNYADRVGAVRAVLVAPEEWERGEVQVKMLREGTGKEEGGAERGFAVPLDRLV
The experiment can be described thus: Trypanosoma cruzi histidyl tRNA synthetase (Tc-HisRS). Format: functional. On the set-up: scale not given: direction of the effect not stated beside the values. The settings on record: 30 µM.
Take `COCCN1C[C@H]2CC[C@@H]1CN(C(=O)CCc1c(C)nn(C)c1C)C2`: the Percent Effect was 13.1%.

For `CN(CC1CC1)c1ccc2ccc(C(=O)NCCc3ccccc3)cn12`, the Percent Effect came out at 51.4%.

On to `NC(=O)c1ccc(OCC(=O)N2CCCC2c2ccc[nH]2)cc1` (stereo unspecified), for which the Percent Effect is 9.13%.

As for `Cc1cc(C)nc(N2C[C@H]3OC(=O)N(CCc4cccc(Cl)c4)[C@H]3C2)n1`, the Percent Effect turned out to be 7.82%.

On to `Cc1ccccc1C(=O)N1CC[C@@H]2CN(c3ncccn3)CCO[C@@H]2C1`, for which the Percent Effect worked out at 0.98%.

As to `O=C(c1ccnnc1)N1CCN2C[C@H](Oc3cccc(F)c3)C[C@H]2C1`, the Percent Effect was 1.62%.

In the case of `Cn1cc(NC(=O)N2CCCC2c2ccccn2)ccc1=O` (stereo unspecified), the Percent Effect was 69.3%.

On to `O=C(N1CCCC1)N1CC[C@H]2[C@H]1CCN2c1ncccn1`, for which the Percent Effect was 6.8%.

Regarding `Cn1cc(CN2CC[C@H]3C[C@H](c4nc(C5CC5)cs4)O[C@@H]3C2)cn1`, the Percent Effect is 1.67%.

On to `O=C1C[C@H]2[C@@H](CCN2C(=O)Cc2cccs2)N1Cc1cccnc1`, for which the Percent Effect was 0.752%.

For `CN(Cc1cccs1)C1CCC[C@@H]2CN(C(=O)c3cccn3C)C[C@H]12` (stereo partly specified), the Percent Effect was 5.06%.

Take `CCN1CC[C@@]2(C(=O)N3CCOCC3)CCN(C(=O)C(C)C)CC[C@@H]12`: the Percent Effect came to 4.85%.

Turning to `COc1ccc(CN2C[C@@H]3CC[C@H](C2)N(Cc2snnc2C)C3)cc1`, the Percent Effect is 11.4%.

For the compound `CN(Cc1ccsc1)C(=O)Nc1ccc(=O)n(C)c1`, the Percent Effect came to 13%.

Consider `Cc1nc(CN2C(=O)CC[C@@H]3[C@H]2CCN3C(=O)c2ccno2)cs1`, for which the Percent Effect came to 8.87%.

With `CCN1CCO[C@@H]2CN(C(=O)NCc3ccccc3)CC[C@@H]2C1`, the Percent Effect was 1.06%.

Regarding `O=C(O)c1cncc(Cc2ccc(F)cc2)c1`, the Percent Effect was determined as 62.8%.

Take `CCOC(=O)[C@]12CCCN(Cc3ccco3)C[C@H]1CN(S(C)(=O)=O)C2`: the Percent Effect amounted to 1.68%.

Regarding `Cn1nc(Cn2ccnc2)c2c1CN(c1ncccn1)C2`, the Percent Effect was 2.15%.

Regarding `COCCNC(=O)[C@@]12CCO[C@@H]1CCN(Cc1scnc1C)C2`, the Percent Effect amounted to 4.3%.

For `CN1CCC(NC(=O)[C@H]2CC[C@@H]3[C@@H](CCN3c3ncccn3)O2)CC1`, the Percent Effect is 5.75%.

On to `CC(C)Cn1cncc1CNC(=O)c1cccc(CC2CCNCC2)c1`, for which the Percent Effect is 1.62%.

As to `CO[C@H]1C[C@@H]2CN(C(=O)c3ccc(C)s3)C[C@@H]2C1`, the Percent Effect amounted to 8.05%.

As for `CC(C)=CCN1C(=O)[C@H]2CC[C@@H]1CN(c1ncccc1C(N)=O)C2`, the Percent Effect is -2.41%.

With `COc1cccn(CC(=O)N2CCCC3(CCCO3)CC2)c1=O` (stereo unspecified), the Percent Effect stood at 71.3%.

Turning to `Cc1csc(CN2CC[C@H]3C[C@H](c4nnc(C)[nH]4)O[C@@H]3C2)n1`, the Percent Effect is -2.48%.

As to `Cc1cccc(C(=O)N2C[C@H](NS(C)(=O)=O)[C@@H]3OCCC[C@@H]32)n1`, the Percent Effect was 12.6%.

On to `NCC1Cc2cccc(-c3nccc(N4CCC(O)CC4)n3)c2O1` (stereo unspecified), for which the Percent Effect was found to be 20.4%.

Consider `CN(C)C(=O)COC[C@]12COC[C@H]1CN(Cc1ccccc1)C2`, for which the Percent Effect was 4.67%.

For the compound `Cn1cc(NC(=O)N2CCCC2c2cccnc2)ccc1=O` (stereo unspecified), the Percent Effect was 38.6%.

As to `COc1cc(N2CC[C@H]3O[C@@H](C(=O)NC4CCCC4)CC[C@H]32)ncn1`, the Percent Effect was 0%.

Consider `COc1cccn(CC(=O)N2CCC3(CCNCC3)C2)c1=O`, for which the Percent Effect stood at 10.9%.

Regarding `CC(C)N1CCN(c2ccc3ccc(C(=O)NC4CCCC4)cn23)CC1`, the Percent Effect was determined as 60.2%.

Take `CCN(CC)c1ccc2ccc(C(=O)NC3CC3)cn12`: the Percent Effect worked out at 36.8%.

With `Cn1cc(NC(=O)NCc2ccoc2)ccc1=O`, the Percent Effect was 72.7%.

With `CN(C)C(=O)COC[C@H]1CC[C@@H]2[C@@H](CCN2Cc2ccco2)O1`, the Percent Effect is 7.04%.

Turning to `O=C(NC1CC1)[C@@]12CCO[C@@H]1CCN(Cc1ccc3c(c1)OCO3)C2`, the Percent Effect came out at 1.11%.

With `Cc1occc1C(=O)N1C[C@@H]2OCCN(CCN3CCCC3)[C@@H]2C1`, the Percent Effect was 4.9%.

For `CS(=O)(=O)N1C[C@H]2C[C@H](C(=O)N3CCOCC3)[C@@H](C1)O2`, the Percent Effect worked out at 4.85%.

Consider `O=C(c1ccc(F)cc1)N1C[C@@H]2COC[C@]2(COc2cccnc2)C1`, for which the Percent Effect was determined as 8.47%.

Take `NCC1Cc2cc(-c3nccc(N4CCC(O)CC4)n3)cc(F)c2O1` (stereo unspecified): the Percent Effect was found to be 33.7%.

In the case of `COc1ccc(CNC(=O)Nc2ccc(CN3CCOC3=O)cc2)cc1`, the Percent Effect turned out to be 2.12%.

For `CCOc1cccc(C2CC(=O)NCc3nc(N4CCCC4)sc32)c1` (stereo unspecified), the Percent Effect was determined as 9.84%.

Regarding `Cc1ccc(CN2CCC[C@]3(C(=O)O)CN(CC4CC4)C[C@@H]3C2)s1`, the Percent Effect was determined as -3.17%.

Take `CN(C)C(=O)[C@H]1C[C@@H]2CN(S(=O)(=O)c3ccccc3)C[C@H]1O2`: the Percent Effect is 5.91%.

In the case of `O=C(c1ccnnc1)N1CC[C@H]2C[C@H](c3ccncn3)O[C@@H]2C1`, the Percent Effect turned out to be 7.44%.

Turning to `O=C1[C@H]2CN(c3cnccn3)C[C@H]2CN1CC1CC1`, the Percent Effect is 7.22%.

Turning to `O=C(NC1CC1)c1ccc2ccc(N3CCN(CC4CC4)CC3)n2c1`, the Percent Effect was found to be 45.1%.

Turning to `Cc1cc(=O)n(C)cc1NC(=O)Cc1cc(F)ccc1F`, the Percent Effect worked out at 57.9%.

On to `CCOC(=O)[C@@H]1CN2CCNC[C@@H]2[C@H]1c1ccccc1`, for which the Percent Effect stood at 1.12%.

Regarding `CCN1C(=O)COC[C@@H]1[C@H](O)c1ccc(NC(=O)COC)cc1`, the Percent Effect amounted to -5.47%.

On to `CCN(CC)CCNC(=O)CCc1c(C)nn(-c2ccccc2Br)c1C`, for which the Percent Effect was determined as 61.4%.

Consider `CNc1nc2c(s1)C(c1ccccc1Cl)CC(=O)N2` (stereo unspecified), for which the Percent Effect was determined as 17.4%.

With `Cc1nnc(NC(=O)NCc2ccoc2)s1`, the Percent Effect was found to be 7.43%.

For `Cc1ccc(C(=O)N2CCO[C@H]3[C@@H](OCc4ccccn4)CC[C@@H]32)o1`, the Percent Effect was determined as 5.43%.

Consider `CC(C)CS(=O)(=O)N1C[C@H]2C[C@H](C(=O)N3CCN(C)CC3)[C@@H](C1)O2`, for which the Percent Effect was 7.78%.

(Values after ChEMBL document CHEMBL3988442, “University of Dundee, Small-Polar-MMV Screening Library” (2021).)
